HepG2 tox: HepG2 cytotoxicity, counter-screen for TGF-b inhibitors | HepG2 CAGA-GFP viability, ATP luminescence, 18 h | Potency, µM (top dose mostly 46.1 µM), without a hit: at the top dose activity change, negative = cytotoxicity, actives largely listed as cytotoxic | 0.76% of 410,000 active | AID 588856; also: potency is read from the fitted curve at half-maximal effect
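CellTiter-Glo luminescence gave cytotoxicity after 18 hours at 37 degrees C. The cells were HepG2 CAGA-GFP in 1% FBS DMEM, stimulated with 500 pg/mL TGF-beta after compound addition. %Activity was normalised to no-cell wells (complete cell-killing) and DMSO (no toxicity), and curves were fitted and classified.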
ASM inhibitor: blocks human secretory acid sphingomyelinase; placental ASM, HMU-PC fluorogenic substrate, 60 min; Potency, µM (series often up to 57.5 µM), for inactives: at the top dose activity change, negative = inhibition, usual class: inhibitors; 0.006% of 340,000 active; also: potency is read from the fitted curve at half-maximal effect
Target sequence (P17405 47-631 limits assumed): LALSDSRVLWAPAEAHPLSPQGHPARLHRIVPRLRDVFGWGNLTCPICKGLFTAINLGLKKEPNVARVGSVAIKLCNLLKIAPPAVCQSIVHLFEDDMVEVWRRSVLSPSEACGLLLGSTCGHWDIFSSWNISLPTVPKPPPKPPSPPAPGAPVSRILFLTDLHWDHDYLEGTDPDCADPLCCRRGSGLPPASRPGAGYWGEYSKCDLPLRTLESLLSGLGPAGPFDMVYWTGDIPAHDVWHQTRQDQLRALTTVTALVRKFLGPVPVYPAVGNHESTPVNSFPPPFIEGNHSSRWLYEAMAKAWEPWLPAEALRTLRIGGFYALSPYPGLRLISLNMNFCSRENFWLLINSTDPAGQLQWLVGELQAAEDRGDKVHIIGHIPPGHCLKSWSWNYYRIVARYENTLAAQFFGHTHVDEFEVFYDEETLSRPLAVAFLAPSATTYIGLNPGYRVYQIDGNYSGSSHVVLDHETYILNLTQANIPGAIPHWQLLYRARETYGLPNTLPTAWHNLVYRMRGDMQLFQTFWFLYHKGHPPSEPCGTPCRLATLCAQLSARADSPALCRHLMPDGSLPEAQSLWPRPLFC
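HMU-PC0 cleavage (9 uM final) by human placental ASM, 60 min at 37 °C following 10 min compound exposure at RT; stopped at pH 10, fluorescence Ex 386/Em 447 nm.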
IL1B secr inh: blocks inflammasome-driven IL-1 beta release; activity change, % at 57.5 µM; THP-1 LPS/ATP IL-1B secretion, AlphaLISA, 16 h; active compounds read low; AID 743279; 4.7% of 360,000 active; in the data active = activity change below about -50%; inconclusive = mostly about -30% to -49%; also: % is scaled to controls: 0 for no effect and ±100 for the full control effect
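Secreted IL-1B measured by AlphaLISA bead assay after 16 h compound exposure of THP-1 cells; compounds (final up to 57.5 uM) added 1 h before LPS (250 ng/mL) and ATP (1.25 mM) stimulation; lower signal means less secretion.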
TGFb SMAD3 inh: TGF-b pathway inhibition | HepG2 CAGA-GFP TGF-b/SMAD3 reporter, GFP fluorescence, 18 h; TGF-beta stimulated, 500 pg/mL final | Potency, µM (highest dose often 46.1 µM), without a hit: top-dose activity, negative = inhibition, hits mostly inhibitors | 1.2% of 410,000 active; also: potency is read from the fitted curve at half-maximal effect; % is scaled to controls: 0 for no effect and ±100 for the full control effect; nearly all actives have a fitted effect of over 65% in size
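Using HEPG2 CAGA-GFP reporter cells at 1000 cells/well, we pinned test compounds, stimulated with recombinant TGF-beta (500 pg/mL final) and measured total well GFP after 18 h.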
DT40 TDP1 no CPT: qHTS for Inhibitors of human tyrosyl-DNA phosphodiesterase 1 (TDP1): qHTS in cells in absence of CPT | DT40 Tdp1-/- hTDP1 cells, no CPT, ATP luminescence, 48 h | Potency, µM (titrated, usually from 46.2 µM), for the others: top-dose activity change, negative = growth inhibition, usual class: inhibitors | 15% of 420,000 active | AID 686978, 2013; also: potency is read from the fitted curve at half-maximal effect; % is scaled to controls: 0 for no effect and ±100 for the full control effect; nearly all actives have a fitted effect of over 55% in size
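Seeded 400 DT40-hTDP1 cells/well (vehicle DMSO, no 20 nM CPT); pinned compounds; ≥48 hr at 37 °C; CellTiter-Glo luminescence as viability measure.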
TDP1 cell CPT: growth inhibition of DT40 Tdp1-/-;hTDP1 cells with camptothecin (screen for TDP1 inhibitors); chicken DT40 Tdp1-/-;hTDP1 cells + 20 nM CPT, ATP luminescence, 48 h; Potency, µM (highest dose often 46.2 µM), without a hit: top-dose activity change, negative = growth inhibition, hits mostly inhibitors; 12% of 420,000 active; also: potency is read from the fitted curve at half-maximal effect; % is scaled to controls: 0 for no effect and ±100 for the full control effect; nearly all actives have a fitted effect of over 55% in size
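Chicken DT40 Tdp1-/- cells stably complemented with human TDP1 were seeded at 400 cells/well in medium containing 20 nM camptothecin, exposed to pin-transferred compounds, and grown at 37 °C for at least 48 hr. Viability was read as ATP luminescence.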
An asterisk follows results filed as active; [ ] = another dose, or the depositor's remark. In the library only some 19% were active in any assay of this set; here they are far more common. Unless noted, calls follow the shape of the dose curve; as a rule, active = well fitted curve in the direction sought with a large enough effect; inconclusive = small, poorly fitted or top-dose-only effect, or another doubt; inactive = no such curve, though single readings can be large; an effect the other way counts as inactive or inconclusive.

For COc1ccc(Nc2nc(C)c3ccccc3n2)cc1 the results were HepG2 tox -22.5%, ASM inhibitor -1.4%, IL1B secr inh -23.9, TGFb SMAD3 inh 13.6%, DT40 TDP1 no CPT -25.9% and TDP1 cell CPT -12.2%.
Fc1cccc(NC(=S)NNc2ccccc2)c1 was read as HepG2 tox -32.5%, ASM inhibitor 2.0%, IL1B secr inh 0.0, TGFb SMAD3 inh inconclusive, DT40 TDP1 no CPT 2.59µM* and TDP1 cell CPT 3.26µM*.
For Cc1ccc(-c2nc(CS(=O)CC(=O)N3CCN(c4ccccc4)CC3)c(C)o2)cc1 (centres undefined) the results were HepG2 tox -21.1%, ASM inhibitor -4.3%, IL1B secr inh -24.7, TGFb SMAD3 inh inconclusive, DT40 TDP1 no CPT 14.6µM* and TDP1 cell CPT 23.1µM*.
For Cn1cnc([N+](=O)[O-])c1Sc1nc2ccccc2[nH]1 the results were HepG2 tox 3.3%, ASM inhibitor 5.0%, IL1B secr inh -97.3*, TGFb SMAD3 inh -1.9%, DT40 TDP1 no CPT 18.4µM* and TDP1 cell CPT 10.3µM*.
For COc1ccc2nc(SCC(=O)NCc3ccccc3)[nH]c2c1 the results were HepG2 tox -8.7%, ASM inhibitor -2.8%, IL1B secr inh 36.1, TGFb SMAD3 inh -0.1%, DT40 TDP1 no CPT 1.2% and TDP1 cell CPT -3.6%.
Cc1ccc(C2NC(=O)c3ccccc3N2)c(C)c1 (centres undefined) was read as HepG2 tox -3.3%, ASM inhibitor 221.3%, IL1B secr inh 15.0, TGFb SMAD3 inh -12.2%, DT40 TDP1 no CPT 2.91µM* and TDP1 cell CPT 2.06µM*.
Screening OC[C@@H]1CCCN1Cc1cn(-c2ccccc2)nc1-c1ccc2c(c1)OCO2 returned HepG2 tox -28.0%, ASM inhibitor 1.9%, IL1B secr inh inconclusive, TGFb SMAD3 inh -17.8%, DT40 TDP1 no CPT inconclusive and TDP1 cell CPT inconclusive.
COc1ccc(Cl)cc1NC(=O)CSc1cn(CC(=O)N2CCCC2)c2ccccc12 was read as HepG2 tox -12.4%, TGFb SMAD3 inh -9.7%, DT40 TDP1 no CPT 3.26µM* and TDP1 cell CPT 11.6µM*.
`O=C(C[N+]12CN3CN(CN(C3)C1)C2)c1ccc(Cl)cc1` gave HepG2 tox -18.1%, TGFb SMAD3 inh 1.4%, DT40 TDP1 no CPT inconclusive and TDP1 cell CPT inconclusive.
COc1ccc(N2CSC(=S)N(c3ccc(OC)cc3)C2)cc1 was read as HepG2 tox -43.4%, IL1B secr inh -1.5, TGFb SMAD3 inh -19.3%, DT40 TDP1 no CPT 14.6µM* and TDP1 cell CPT 16.4µM*.
For CCCc1cc(=O)oc2cc(OCC(=O)NCCc3ccc(S(N)(=O)=O)cc3)ccc12 the results were HepG2 tox 0.1%, ASM inhibitor -0.2%, IL1B secr inh 6.3, TGFb SMAD3 inh 7.6%, DT40 TDP1 no CPT -26.2% and TDP1 cell CPT -22.9%.
Screening O=C(C1CCCCC1)N1CCC(c2nc3c(nnn3Cc3ccccc3Cl)c(=O)[nH]2)CC1 returned HepG2 tox 2.2%, ASM inhibitor -1.4%, IL1B secr inh 4.5, TGFb SMAD3 inh 4.5%, DT40 TDP1 no CPT 21.3% and TDP1 cell CPT -18.0%.
Screening COCCn1c(SCC(=O)c2ccc3c(c2)OCCO3)nnc1C(C)C returned HepG2 tox -19.6%, ASM inhibitor 5.5%, IL1B secr inh 1.1, TGFb SMAD3 inh 0.5%, DT40 TDP1 no CPT -13.1% and TDP1 cell CPT -2.7%.
For COc1ccc(CN2C(=O)CSCC2(C)C(=O)NCc2ccccc2)cc1 (centres undefined) the results were IL1B secr inh inconclusive, DT40 TDP1 no CPT -28.3% and TDP1 cell CPT inconclusive.

High-throughput results: PubChem, National Center for Advancing Translational Sciences (NCATS)
